Measurements from PubChem BioAssay (NCI).
The panel holds about 83,000 compounds, 20% with a hit somewhere; the sample as a whole holds those more often.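 Values shown are percent growth following 48 h exposure of cells in 96-well plates to a single concentration of compound; below 10 was considered active.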 Values without a mark were called inactive. Calls of active or inactive are those of the source.

Experiments:
Test in all cases: NCI-60 one-dose screen, 48 h (100 = growth as untreated, 0 = no growth, -100 = all killed)
Conditions in all cases: 10 µM unless noted
NCI-H23 lung = system: NCI-H23 lung
NCI-H226 lung = system: NCI-H226 lung
HOP-62 NSCLC = system: HOP-62 NSCLC
NCI-H460 lung = system: NCI-H460 lung
HOP-92 NSCLC = system: HOP-92 NSCLC
NCI-H522 lung = system: NCI-H522 lung
A549/ATCC NSCLC = system: A549/ATCC NSCLC
786-0 renal = system: 786-0 renal
COLO 205 colon = system: COLO 205 colon
DU-145 prostate = system: DU-145 prostate
K-562 leukemia = system: K-562 leukemia
MALME-3M melanoma = system: MALME-3M melanoma
MDA-MB-231 breast = system: MDA-MB-231 breast
RXF 393 renal = system: RXF 393 renal
SF-268 CNS = system: SF-268 CNS
SF-295 CNS = system: SF-295 CNS
SF-539 CNS = system: SF-539 CNS
UACC-257 melanoma = system: UACC-257 melanoma
M14 melanoma = system: M14 melanoma

Row | Structure (SMILES) | growth (NCI-H23 lung) | growth (NCI-H226 lung) | growth (HOP-62 NSCLC) | growth (NCI-H460 lung) | growth (HOP-92 NSCLC) | growth (NCI-H522 lung) | growth (A549/ATCC NSCLC) | growth (786-0 renal) | growth (COLO 205 colon) | growth (DU-145 prostate) | growth (K-562 leukemia) | growth (MALME-3M melanoma) | growth (MDA-MB-231 breast) | growth (RXF 393 renal) | growth (SF-268 CNS) | growth (SF-295 CNS) | growth (SF-539 CNS) | growth (UACC-257 melanoma) | growth (M14 melanoma)
1 | COc1cc2nccc(Oc3ccc(NC(=O)C4(C(=O)Nc5c(F)cc(F)cc5F)CC4)cc3)c2cc1Oc1ccc(N)cn1 | 53.6% | 37.7% | 67.7% | 65.4% | 2.04% (active) | 55% | 48% | 96.5% | 44.3% | 80.7% | 7.69% (active) | 59% | 65.9% | 65.8% | 55.5% | 30.6% | 21.2% | 53.8% | 56.9%
2 | c1ccc(C2=Nc3ccccc3SC2)cc1 | 93.5% | 108% | 113% | 99.3% | 62.1% | 99.6% | 96.5% | 117% | 114% |  | 124% | 99.3% | 101% | 129% |  | 97.2% | 103% | 105% | 103%
3 | CC(CN1CCN(C)CC1)CN1c2ccccc2Sc2ccc(C(F)(F)F)cc21 (centres undefined) | 74.3% | 81.8% | 85.6% | 0.601% (active) | 39.7% | 43.8% | 41.2% | 52.2% | -68% (active) | 61.7% | -31.2% (active) | 62.9% | 27.6% | 18.7% | 52.2% |  | 67.5% | 30% | 0.817% (active)
4 | Fc1ccc2nc(-c3ccc(-c4noc(-c5ccc(Cl)cc5)n4)cc3)[nH]c2c1 | 104% | 97.1% | 103% | 103% | 105% | 87.1% | 100% | 86.5% | 116% | 98.5% | 92.5% |  | 106% | 110% | 105% |  | 100% | 101% | 107%
5 | OC(c1cc2c(Cl)cc(Cl)cc2c2cc(C(F)(F)F)ccc12)C1CCCCN1 (centres undefined) | -77.5% (active) | -66% (active) | -90% (active) | -73.6% (active) | -88.8% (active) | -83.9% (active) | -80.9% (active) | -67.6% (active) | -88.3% (active) | -94.5% (active) | -75.5% (active) | -44% (active) | -73% (active) | -90.9% (active) | -82.9% (active) |  | -81.5% (active) | -67.1% (active) | -82.3% (active)
6 | N#Cc1c(N)n(C2OC(CO)C(O)C2O)c2ncnc(N)c12 (centres undefined) | -8.8% (active) | 12.1% | -12.7% (active) | 0.304% (active) | -21.3% (active) | -56.1% (active) | 1.3% (active) | -7.63% (active) | -32.8% (active) | -9.06% (active) | -28.6% (active) | -25.7% (active) | 14.3% | -77.1% (active) | -18.8% (active) | 4.21% (active) | -53.1% (active) | -37.8% (active) | -52% (active)
7 | CC(=O)O[C@H]1[C@H](CC#CC#CC[C@@H]2C[C@]3(C)[C@H]4CC=C5[C@H]6[C@@H](C)[C@H](C)CC[C@]6(C(=O)NCCN(CCN)CCN)CC[C@@]5(C)[C@]4(C)CC[C@H]3C(C)(C)[C@H]2OC(C)=O)C[C@]2(C)[C@H]3CC=C4[C@H]5[C@@H](C)[C@H](C)CC[C@]5(C(=O)NCCN(CCN)CCN)CC[C@@]4(C)[C@]3(C)CC[C@H]2C1(C)C | 11.9% | 69.5% | 87.1% | 80.5% | 48.6% | 15.2% | 43% | 82.8% | 78% | 86% | 18.3% | 67.8% | 59.6% | 57.9% | 87.1% |  | 84.2% | 96% | 63.1%
8 | O=C1CC2(O)CSc3nc(=O)cc(n32)N1 (centres undefined) | 107% | 98.6% | 112% | 104% | 105% | 102% | 96.5% | 99.6% | 103% | 115% | 111% | 99.8% | 100% | 110% | 112% | 88.8% | 104% | 99.2% | 101%
9 | COc1cc(C2CC(c3ccc(Cl)cc3)=NN2C=O)ccc1OS(=O)(=O)c1ccc(C)cc1 (centres undefined) | 83.5% | 84.5% | 96.6% | 91% | 85.1% | 82.7% | 78.8% | 88.4% | 100% | 105% | 82.1% | 93.8% | 92.5% | 97.2% | 100% | 87.4% | 89.6% | 85.3% | 84%
